The values below come from ChEMBL document CHEMBL1961873, “Compounds: GSK PKIS; Assays: Nanosyn kinase panel” (2012).

For orientation: inhibition means the change of the read-out against control, counted positive when it falls.

Molecules are shown by their SMILES. Several values for one entry are separate records, joined by “and”; a condition that tells them apart may be missing. Identical values can stand only once.

In the first assay the target is Ribosomal protein S6 kinase alpha-2 (Homo sapiens) (UniProt Q15349). The note with it: at 0.1 µM.
Ribosomal protein S6 kinase alpha-2 (Homo sapiens), sequence (Q15349 whole entry): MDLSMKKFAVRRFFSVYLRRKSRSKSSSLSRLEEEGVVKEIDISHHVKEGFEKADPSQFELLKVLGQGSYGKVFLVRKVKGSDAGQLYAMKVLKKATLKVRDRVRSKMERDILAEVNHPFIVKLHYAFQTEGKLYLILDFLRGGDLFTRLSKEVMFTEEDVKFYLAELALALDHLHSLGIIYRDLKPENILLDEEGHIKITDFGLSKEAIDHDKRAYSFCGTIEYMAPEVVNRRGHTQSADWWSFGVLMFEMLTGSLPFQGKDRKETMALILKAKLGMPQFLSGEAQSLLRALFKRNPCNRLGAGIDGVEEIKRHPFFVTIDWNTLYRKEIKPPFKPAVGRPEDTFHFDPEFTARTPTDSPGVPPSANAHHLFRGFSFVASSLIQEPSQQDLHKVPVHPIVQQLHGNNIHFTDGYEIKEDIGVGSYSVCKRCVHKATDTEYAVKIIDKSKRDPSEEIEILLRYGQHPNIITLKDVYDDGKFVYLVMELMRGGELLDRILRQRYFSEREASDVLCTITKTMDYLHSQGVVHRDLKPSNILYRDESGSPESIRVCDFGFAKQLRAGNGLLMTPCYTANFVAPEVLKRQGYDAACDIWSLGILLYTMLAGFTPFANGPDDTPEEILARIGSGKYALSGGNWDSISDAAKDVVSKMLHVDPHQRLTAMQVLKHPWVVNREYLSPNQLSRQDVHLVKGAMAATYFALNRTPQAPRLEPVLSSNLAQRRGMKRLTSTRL
For `CCCNc1cccc(-n2ncc3c(N/N=C/c4ccncc4)ncnc32)c1`, the inhibition is -0.01%.
On to `COC(=O)Nc1nc2ccc(Oc3ccc(NC(=O)Nc4cc(C(F)(F)F)ccc4F)cc3)cc2s1`, for which the inhibition came out at 3.19%.
Consider `N#Cc1ccc2c(-c3ccnc(NC4CC4)n3)c(-c3ccc(F)cc3)nn2c1`, for which the inhibition worked out at 1.03%.
Regarding `Fc1cccc(COc2ccc(Nc3ncncc3C#Cc3ccccc3)cc2Cl)c1`, the inhibition was determined as 3.21%.
Still for that read-out and setting: to `NS(=O)(=O)c1cccc(N/C=C2\C(=O)Nc3ccccc32)c1` belongs 5.57%.
As to `COc1ccccc1-c1cc(/C=C2\C(=O)Nc3ncc(Br)cc32)cc(Br)c1O`, the inhibition was 1.52%.
As to `COC(=O)Nc1nc2cc(Oc3ccc(NC(=O)Nc4ccccc4)cc3)ccc2[nH]1`, the inhibition is 1.67%.
For `O=C(O[C@H]1CN[C@H](C#Cc2cc3ncnc(Nc4ccc5c(cnn5Cc5ccccc5)c4)c3s2)C1)N1CCOCC1`, the inhibition is -0.5%.
Same read-out and setting: next, `CCn1c(-c2nonc2N)nc2cncc(C(=O)NCCNC)c21`: 25.4%; `Cc1cc(O)cc(C)c1/C=C/c1cncc(C(=O)OC(C)(C)C)c1`: 1.57%.
Turning to `N#Cc1cccc(Nc2ncc(-c3ccccc3)o2)c1`, the inhibition is 1.14%.
In the case of `CNC(=O)c1sc(-n2cnc3cc(OC)c(OC)cc32)cc1OCc1ccccc1C(F)(F)F`, the inhibition worked out at 2.72%.
On the same count and under the same terms, next, `COc1ccc2ncn(-c3cc(O[C@H](C)c4ccccc4C(F)(F)F)c(C(N)=O)s3)c2c1`: 0.69%; `COc1ccc(-c2nn3ncccc3c2-c2ccnc(Nc3ccc(F)c(F)c3)n2)cc1`: 2.96%.
Take `Cc1cc(O)cc(C)c1/C=C/c1cncc(C(N)=O)c1`: the inhibition was 1.1%.
`Fc1ccc(Nc2nccc(-c3c(-c4ccc(C(F)(F)F)cc4)nn4ncccc34)n2)cc1F`: the inhibition worked out at 1.11%.
Turning to `c1ccc(-c2n[nH]cc2-c2ccnc(-c3ccc(OCCn4ccnc4)cc3)c2)nc1`, the inhibition was 1.32%.
For the compound `COc1cc(N2CCN(C(C)C)CC2)ccc1Nc1nc(Nc2cccc(F)c2C(=O)O)c2cc[nH]c2n1`, the inhibition was 0.99%.
Take `CS(=O)(=O)Nc1ccc(-c2cc(-c3ccccc3)cc(C(N)=O)c2N)cc1`: the inhibition was -1.55%.
`Nc1ncnc2occ(-c3ccc(NC(=O)Nc4cc(C(F)(F)F)ccc4F)cc3)c12`: the inhibition was 9.18% and 5.3%.
As to `COc1cc2c(cc1Nc1nc(Nc3cccc(F)c3C(N)=O)c3cc[nH]c3n1)N(C(=O)CN1CCN(C(C)C)CC1)CC2`, the inhibition was 1.68%.
`CCS(=O)(=O)c1ccc(OC)c(Nc2ncc(-c3cccc(C(C)=O)c3)o2)c1`: the inhibition is 0.6%.
Same read-out and setting: to `CC(C)c1ccc(-c2cc(-c3c[nH]nc3-c3ccccn3)ccn2)cc1` belongs 1.17%.
Same read-out and setting: to `O=C(O[C@H]1CN[C@H](C#Cc2cc3ncnc(Nc4ccc5c(ccn5Cc5cc(F)ccc5F)c4)c3s2)C1)N1CCOCC1` belongs 3.56%.
`CN(c1ccc(NC(=O)NCCN2CCOCC2)cc1)c1ccnc(Nc2ccc(CS(C)(=O)=O)cc2)n1`: the inhibition is 1.38%.
`NS(=O)(=O)c1ccc(N/N=C2\C(=O)Nc3cccc(CCc4ccncc4)c32)cc1`: the inhibition stood at 2.79%.
Consider `CNC(=O)c1cncc(/C=C/c2ccccc2C)c1`, for which the inhibition was found to be 0.87%.
As to `CN1CCC(C(=O)Nc2n[nH]c3nc(-c4ccc(O)cc4)c(Br)cc23)CC1`, the inhibition is 3.56% and 2.99%.
Turning to `COc1c(C(N)=O)cc(-c2ccc(Cl)cc2)cc1-c1ccc(S(N)(=O)=O)cc1`, the inhibition came out at 2.4%.
`CN1CCN(Cc2ccc(-c3cc4ncnc(Nc5ccc(OCc6cccc(F)c6)c(Cl)c5)c4s3)o2)CC1`: the inhibition was 2.32% and 1.76%.
As to `NC(=O)c1ccc2c(-c3ccnc(NCCCO)n3)c(-c3ccc(F)cc3)nn2c1`, the inhibition was 2.66%.

For another assay the target is unchanged. The note with it: at 1 µM.
On to `CCCNc1cccc(-n2ncc3c(N/N=C/c4ccncc4)ncnc32)c1`, for which the inhibition came out at 2.43%.
Regarding `COC(=O)Nc1nc2ccc(Oc3ccc(NC(=O)Nc4cc(C(F)(F)F)ccc4F)cc3)cc2s1`, the inhibition was found to be 13.1%.
Still for that read-out and setting: next, `N#Cc1ccc2c(-c3ccnc(NC4CC4)n3)c(-c3ccc(F)cc3)nn2c1`: 1.48%; `Fc1cccc(COc2ccc(Nc3ncncc3C#Cc3ccccc3)cc2Cl)c1`: 2.81%; `NS(=O)(=O)c1cccc(N/C=C2\C(=O)Nc3ccccc32)c1`: 26.2%.
Regarding `COc1ccccc1-c1cc(/C=C2\C(=O)Nc3ncc(Br)cc32)cc(Br)c1O`, the inhibition amounted to 3.85%.
On to `COC(=O)Nc1nc2cc(Oc3ccc(NC(=O)Nc4ccccc4)cc3)ccc2[nH]1`, for which the inhibition was 1.89%.
As to `O=C(O[C@H]1CN[C@H](C#Cc2cc3ncnc(Nc4ccc5c(cnn5Cc5ccccc5)c4)c3s2)C1)N1CCOCC1`, the inhibition was -1.02%.
As for `CCn1c(-c2nonc2N)nc2cncc(C(=O)NCCNC)c21`, the inhibition amounted to 73.8%.
As to `Cc1cc(O)cc(C)c1/C=C/c1cncc(C(=O)OC(C)(C)C)c1`, the inhibition is 1.41%.
As for `N#Cc1cccc(Nc2ncc(-c3ccccc3)o2)c1`, the inhibition amounted to 1.32%.
Regarding `CNC(=O)c1sc(-n2cnc3cc(OC)c(OC)cc32)cc1OCc1ccccc1C(F)(F)F`, the inhibition came to 2.3%.
For the compound `COc1ccc2ncn(-c3cc(O[C@H](C)c4ccccc4C(F)(F)F)c(C(N)=O)s3)c2c1`, the inhibition is 2.5%.
In the case of `COc1ccc(-c2nn3ncccc3c2-c2ccnc(Nc3ccc(F)c(F)c3)n2)cc1`, the inhibition was found to be 2.69%.
Same read-out and setting: to `Cc1cc(O)cc(C)c1/C=C/c1cncc(C(N)=O)c1` belongs 1.48%.
Same read-out and setting: to `Fc1ccc(Nc2nccc(-c3c(-c4ccc(C(F)(F)F)cc4)nn4ncccc34)n2)cc1F` belongs 2.41%; to `c1ccc(-c2n[nH]cc2-c2ccnc(-c3ccc(OCCn4ccnc4)cc3)c2)nc1`, 1.36%; to `COc1cc(N2CCN(C(C)C)CC2)ccc1Nc1nc(Nc2cccc(F)c2C(=O)O)c2cc[nH]c2n1`, 5.21%.
On to `CS(=O)(=O)Nc1ccc(-c2cc(-c3ccccc3)cc(C(N)=O)c2N)cc1`, for which the inhibition was 0.47%.
On to `Nc1ncnc2occ(-c3ccc(NC(=O)Nc4cc(C(F)(F)F)ccc4F)cc3)c12`, for which the inhibition is 51.1% and 37.7%.
For `COc1cc2c(cc1Nc1nc(Nc3cccc(F)c3C(N)=O)c3cc[nH]c3n1)N(C(=O)CN1CCN(C(C)C)CC1)CC2`, the inhibition is 2.89%.
Still for that read-out and setting: next, `CCS(=O)(=O)c1ccc(OC)c(Nc2ncc(-c3cccc(C(C)=O)c3)o2)c1`: 3.67%.
With `CC(C)c1ccc(-c2cc(-c3c[nH]nc3-c3ccccn3)ccn2)cc1`, the inhibition is 1.83%.
Consider `O=C(O[C@H]1CN[C@H](C#Cc2cc3ncnc(Nc4ccc5c(ccn5Cc5cc(F)ccc5F)c4)c3s2)C1)N1CCOCC1`, for which the inhibition is 2.57%.
Regarding `CN(c1ccc(NC(=O)NCCN2CCOCC2)cc1)c1ccnc(Nc2ccc(CS(C)(=O)=O)cc2)n1`, the inhibition is 2.28%.
In the case of `NS(=O)(=O)c1ccc(N/N=C2\C(=O)Nc3cccc(CCc4ccncc4)c32)cc1`, the inhibition is 7.37%.
Turning to `CNC(=O)c1cncc(/C=C/c2ccccc2C)c1`, the inhibition worked out at 2.74%.
For the compound `CN1CCC(C(=O)Nc2n[nH]c3nc(-c4ccc(O)cc4)c(Br)cc23)CC1`, the inhibition is 7.9% and 6.17%.
Still for that read-out and setting: to `COc1c(C(N)=O)cc(-c2ccc(Cl)cc2)cc1-c1ccc(S(N)(=O)=O)cc1` belongs 2.98%; to `CN1CCN(Cc2ccc(-c3cc4ncnc(Nc5ccc(OCc6cccc(F)c6)c(Cl)c5)c4s3)o2)CC1`, 3.34% and 4.93%; to `NC(=O)c1ccc2c(-c3ccnc(NCCCO)n3)c(-c3ccc(F)cc3)nn2c1`, 3.1%.
